Test in all cases: DAPPL (digital affinity profiling via proximity ligation, sequencing); 10 mM Tris-HCl pH 7.5, 50 mM NaCl, 1 mM DTT, 4% glycerol, room temperature, 30 min; GST-TFs on glutathione beads, 16-mer random dsDNA library, 0.1% formaldehyde crosslink after washing; high values mean tight binding
For one assay, the target named is T1, FLI1 (Homo sapiens, UniProt Q01543 1-452).
T1 sequence: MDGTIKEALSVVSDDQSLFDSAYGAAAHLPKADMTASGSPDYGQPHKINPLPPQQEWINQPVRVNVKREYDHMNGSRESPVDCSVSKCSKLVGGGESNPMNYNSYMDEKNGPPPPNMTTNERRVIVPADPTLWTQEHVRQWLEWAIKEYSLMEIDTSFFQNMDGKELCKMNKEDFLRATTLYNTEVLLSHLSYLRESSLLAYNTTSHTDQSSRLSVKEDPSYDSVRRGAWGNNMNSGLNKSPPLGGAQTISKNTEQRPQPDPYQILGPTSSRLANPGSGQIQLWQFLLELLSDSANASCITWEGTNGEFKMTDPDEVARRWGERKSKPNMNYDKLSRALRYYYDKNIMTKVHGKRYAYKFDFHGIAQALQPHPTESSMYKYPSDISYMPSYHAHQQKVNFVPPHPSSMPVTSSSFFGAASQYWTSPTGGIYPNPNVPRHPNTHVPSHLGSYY
As to conditions: protein: recombinant; tags: N-terminal GST; dsDNA, one strand shown. The method, boiled down:
(§1)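 After expression in yeast as GST fusions, human transcription factors were bound to glutathione beads, DNA-barcoded and mixed with a tag-only sample. The pools were incubated with 200 nmole of a 16-mer random double-stranded DNA library in Tris/NaCl/DTT/glycerol buffer (30 min, room temperature), washed and crosslinked with 0.1% formaldehyde. Proximity ligation with BsaI/T4 ligase ran for 1 h at 37 °C, before PCR amplification and sequencing on an Illumina NextSeq500. Binding signal is a hexamer's read frequency for a factor divided by its frequency for the tag-only sample.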

The target in the next assay is T2, ELK1 (Homo sapiens, UniProt P19419 1-428).
T2 sequence: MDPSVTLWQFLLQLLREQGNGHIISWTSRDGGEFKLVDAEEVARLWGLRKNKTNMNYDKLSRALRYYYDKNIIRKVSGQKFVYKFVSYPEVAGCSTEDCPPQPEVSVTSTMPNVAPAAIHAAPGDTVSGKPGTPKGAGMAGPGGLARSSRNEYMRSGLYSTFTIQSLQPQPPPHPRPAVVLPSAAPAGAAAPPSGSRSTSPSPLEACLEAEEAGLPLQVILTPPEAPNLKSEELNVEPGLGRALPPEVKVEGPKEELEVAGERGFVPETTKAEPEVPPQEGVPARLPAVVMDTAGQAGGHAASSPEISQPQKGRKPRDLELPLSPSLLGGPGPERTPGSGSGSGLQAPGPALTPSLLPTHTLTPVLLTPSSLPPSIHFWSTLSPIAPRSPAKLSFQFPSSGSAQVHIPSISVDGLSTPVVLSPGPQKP
As to conditions: protein: recombinant; tags: N-terminal GST; dsDNA, one strand shown. The method, boiled down: as §1

Another assay addresses T3, GABPA (Homo sapiens, UniProt Q06546 1-454).
T3 sequence: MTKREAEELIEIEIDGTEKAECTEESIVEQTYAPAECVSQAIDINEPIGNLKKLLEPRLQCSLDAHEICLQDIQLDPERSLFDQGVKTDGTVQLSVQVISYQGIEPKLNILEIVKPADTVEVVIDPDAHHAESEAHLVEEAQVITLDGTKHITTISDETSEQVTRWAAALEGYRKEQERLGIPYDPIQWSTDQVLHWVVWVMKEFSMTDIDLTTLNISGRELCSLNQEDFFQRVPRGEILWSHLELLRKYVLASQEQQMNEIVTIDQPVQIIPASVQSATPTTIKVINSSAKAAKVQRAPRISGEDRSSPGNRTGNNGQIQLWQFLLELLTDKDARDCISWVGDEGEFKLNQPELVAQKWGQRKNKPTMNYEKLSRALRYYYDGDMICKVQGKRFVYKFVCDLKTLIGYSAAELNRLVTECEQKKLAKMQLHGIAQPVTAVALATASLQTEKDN
As to conditions: protein: recombinant; tags: N-terminal GST; dsDNA, one strand shown. The method, boiled down: as §1

The next assay deals with T4, ERG (Homo sapiens, UniProt P11308 1-479).
T4 sequence: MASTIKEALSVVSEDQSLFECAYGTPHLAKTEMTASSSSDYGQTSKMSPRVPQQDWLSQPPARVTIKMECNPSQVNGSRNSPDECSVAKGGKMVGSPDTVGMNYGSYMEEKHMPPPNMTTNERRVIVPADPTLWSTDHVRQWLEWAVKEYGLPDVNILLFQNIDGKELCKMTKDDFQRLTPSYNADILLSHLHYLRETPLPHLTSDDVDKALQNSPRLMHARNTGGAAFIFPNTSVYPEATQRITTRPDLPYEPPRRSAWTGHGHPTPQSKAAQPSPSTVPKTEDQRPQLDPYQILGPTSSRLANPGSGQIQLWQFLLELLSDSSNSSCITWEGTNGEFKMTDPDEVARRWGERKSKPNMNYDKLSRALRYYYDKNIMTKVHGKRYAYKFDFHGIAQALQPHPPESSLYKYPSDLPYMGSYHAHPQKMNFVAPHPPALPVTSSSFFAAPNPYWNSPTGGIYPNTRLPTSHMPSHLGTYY
As to conditions: protein: recombinant; tags: N-terminal GST; dsDNA, one strand shown. The method, boiled down: as §1

The target in another assay is ELF1 (Homo sapiens, UniProt P32519 1-619). The following applies: protein: recombinant; tags: N-terminal GST; dsDNA, one strand shown. The method, boiled down: as §1
ELF1, sequence (P32519 whole entry): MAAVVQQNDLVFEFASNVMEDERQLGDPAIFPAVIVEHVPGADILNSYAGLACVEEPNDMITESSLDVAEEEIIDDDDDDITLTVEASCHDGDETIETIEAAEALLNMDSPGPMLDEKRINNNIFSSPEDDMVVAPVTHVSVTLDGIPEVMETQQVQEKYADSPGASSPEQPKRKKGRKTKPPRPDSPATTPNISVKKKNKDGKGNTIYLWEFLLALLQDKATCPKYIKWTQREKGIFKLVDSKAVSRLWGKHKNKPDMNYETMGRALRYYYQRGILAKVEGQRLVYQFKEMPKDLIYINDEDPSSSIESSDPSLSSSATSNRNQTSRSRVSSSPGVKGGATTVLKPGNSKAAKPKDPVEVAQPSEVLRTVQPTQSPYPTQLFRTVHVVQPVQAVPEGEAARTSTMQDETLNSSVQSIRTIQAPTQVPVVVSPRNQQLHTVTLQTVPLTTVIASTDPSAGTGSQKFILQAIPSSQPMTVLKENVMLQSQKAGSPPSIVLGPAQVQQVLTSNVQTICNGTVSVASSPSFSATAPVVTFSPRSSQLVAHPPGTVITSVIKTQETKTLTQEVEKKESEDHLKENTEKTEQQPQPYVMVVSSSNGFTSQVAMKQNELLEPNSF
A further assay has as its target T5, EHF (Homo sapiens, UniProt Q9NZC4 1-300).
T5 sequence: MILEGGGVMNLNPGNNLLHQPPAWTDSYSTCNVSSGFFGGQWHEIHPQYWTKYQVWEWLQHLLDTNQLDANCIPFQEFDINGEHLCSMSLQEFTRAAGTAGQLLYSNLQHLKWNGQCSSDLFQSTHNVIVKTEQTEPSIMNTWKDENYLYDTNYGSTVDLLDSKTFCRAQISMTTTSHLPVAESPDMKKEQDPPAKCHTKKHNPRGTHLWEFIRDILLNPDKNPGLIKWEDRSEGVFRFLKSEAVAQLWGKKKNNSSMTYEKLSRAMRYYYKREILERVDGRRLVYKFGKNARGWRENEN
The following applies: protein: recombinant; tags: N-terminal GST; dsDNA, one strand shown. The method, boiled down:
as §1

Another assay has as its target SPI1 (Homo sapiens, UniProt P17947 1-270). The following applies: protein: recombinant; tags: N-terminal GST; dsDNA, one strand shown. The method, boiled down:
as §1

The target of a further assay is SPIB (Homo sapiens, UniProt Q01892 1-262). As to conditions: protein: recombinant; tags: N-terminal GST; dsDNA, one strand shown. The method, boiled down: as §1
SPIB, sequence (Q01892 whole entry): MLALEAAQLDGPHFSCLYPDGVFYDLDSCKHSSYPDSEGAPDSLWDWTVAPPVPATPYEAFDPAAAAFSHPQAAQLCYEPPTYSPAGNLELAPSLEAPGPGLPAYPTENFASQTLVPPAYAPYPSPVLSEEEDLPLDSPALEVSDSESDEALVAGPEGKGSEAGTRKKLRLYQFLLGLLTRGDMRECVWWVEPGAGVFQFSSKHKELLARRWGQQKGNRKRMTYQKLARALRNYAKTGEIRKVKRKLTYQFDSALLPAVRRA
For another assay, the target named is T6, ELK3 (Homo sapiens, UniProt P41970 1-407).
T6 sequence: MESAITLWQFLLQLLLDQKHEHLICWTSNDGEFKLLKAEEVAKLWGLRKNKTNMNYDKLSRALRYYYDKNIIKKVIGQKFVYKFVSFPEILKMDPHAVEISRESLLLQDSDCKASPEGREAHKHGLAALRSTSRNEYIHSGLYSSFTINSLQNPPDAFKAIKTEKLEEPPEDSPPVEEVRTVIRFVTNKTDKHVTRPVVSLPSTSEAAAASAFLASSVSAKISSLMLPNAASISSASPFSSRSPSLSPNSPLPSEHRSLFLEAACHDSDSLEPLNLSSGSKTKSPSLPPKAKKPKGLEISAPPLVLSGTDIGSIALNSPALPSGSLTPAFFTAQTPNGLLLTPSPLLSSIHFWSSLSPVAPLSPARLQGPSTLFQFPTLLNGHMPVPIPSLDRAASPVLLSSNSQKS
The following applies: protein: recombinant; tags: N-terminal GST; dsDNA, one strand shown. The method, boiled down:
as §1

The next assay has as its target T7, FEV (Homo sapiens, UniProt Q99581 1-238).
T7 sequence: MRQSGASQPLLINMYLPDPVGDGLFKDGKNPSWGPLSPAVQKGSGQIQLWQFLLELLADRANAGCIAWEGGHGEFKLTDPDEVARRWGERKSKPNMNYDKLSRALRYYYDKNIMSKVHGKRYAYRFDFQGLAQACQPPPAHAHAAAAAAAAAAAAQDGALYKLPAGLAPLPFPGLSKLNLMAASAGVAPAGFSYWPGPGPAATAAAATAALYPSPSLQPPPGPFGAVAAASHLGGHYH
As to conditions: protein: recombinant; tags: N-terminal GST; dsDNA, one strand shown. The method, boiled down: as §1

The next assay concerns the target ETV5 (Homo sapiens, UniProt P41161 1-510). The following applies: protein: recombinant; tags: N-terminal GST; dsDNA, one strand shown. The method, boiled down:
as §1

A further assay deals with HSF1 (Homo sapiens, UniProt Q00613 1-529). The following applies: protein: recombinant; tags: N-terminal GST; chain copies: 3; dsDNA, one strand shown. The method, boiled down:
as §1

The target of the next assay is T8, SPIC (Homo sapiens, UniProt Q8N5J4 1-248).
T8 sequence: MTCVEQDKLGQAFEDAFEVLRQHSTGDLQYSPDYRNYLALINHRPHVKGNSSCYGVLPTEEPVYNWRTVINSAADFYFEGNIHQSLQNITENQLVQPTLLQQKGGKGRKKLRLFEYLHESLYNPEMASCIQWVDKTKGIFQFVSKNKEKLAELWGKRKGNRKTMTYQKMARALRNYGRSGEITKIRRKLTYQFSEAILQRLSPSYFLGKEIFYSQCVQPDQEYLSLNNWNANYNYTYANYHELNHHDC
As to conditions: protein: recombinant; tags: N-terminal GST; dsDNA, one strand shown. The method, boiled down: as §1

A further assay deals with ELF4 (Homo sapiens, UniProt Q99607 1-663). As to conditions: protein: recombinant; tags: N-terminal GST; dsDNA, one strand shown. The method, boiled down:
as §1

The target in the next assay is T9, ELK4 (Homo sapiens, UniProt P28324-2 1-405).
T9 sequence: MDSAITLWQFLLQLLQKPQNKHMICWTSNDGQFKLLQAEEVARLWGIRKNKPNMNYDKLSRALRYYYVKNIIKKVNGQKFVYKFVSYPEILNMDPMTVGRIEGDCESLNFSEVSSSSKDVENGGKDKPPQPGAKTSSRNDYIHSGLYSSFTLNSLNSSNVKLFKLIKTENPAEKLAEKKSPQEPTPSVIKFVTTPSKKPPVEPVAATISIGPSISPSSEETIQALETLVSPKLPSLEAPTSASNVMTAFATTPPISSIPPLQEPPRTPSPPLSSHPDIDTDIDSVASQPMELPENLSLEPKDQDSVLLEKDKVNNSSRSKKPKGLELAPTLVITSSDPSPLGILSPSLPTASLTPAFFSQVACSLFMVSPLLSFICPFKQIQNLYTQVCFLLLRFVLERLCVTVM
The following applies: protein: recombinant; tags: N-terminal GST; dsDNA, one strand shown. The method, boiled down: as §1

The target of the next assay is T10, ETV2 (Homo sapiens, UniProt O00321 1-342).
T10 sequence: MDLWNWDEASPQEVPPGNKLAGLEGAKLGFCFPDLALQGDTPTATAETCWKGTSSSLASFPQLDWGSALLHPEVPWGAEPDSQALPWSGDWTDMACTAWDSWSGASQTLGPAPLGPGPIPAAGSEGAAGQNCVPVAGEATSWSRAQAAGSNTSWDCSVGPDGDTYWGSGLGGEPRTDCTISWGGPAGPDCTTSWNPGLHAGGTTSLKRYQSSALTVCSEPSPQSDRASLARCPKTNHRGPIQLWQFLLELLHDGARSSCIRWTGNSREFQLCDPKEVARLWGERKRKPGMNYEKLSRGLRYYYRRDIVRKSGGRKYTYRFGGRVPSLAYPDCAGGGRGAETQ
The following applies: protein: recombinant; tags: N-terminal GST; dsDNA, one strand shown. The method, boiled down:
as §1

The target in a further assay is T11, ELF3 (Homo sapiens, UniProt P78545 1-371).
T11 sequence: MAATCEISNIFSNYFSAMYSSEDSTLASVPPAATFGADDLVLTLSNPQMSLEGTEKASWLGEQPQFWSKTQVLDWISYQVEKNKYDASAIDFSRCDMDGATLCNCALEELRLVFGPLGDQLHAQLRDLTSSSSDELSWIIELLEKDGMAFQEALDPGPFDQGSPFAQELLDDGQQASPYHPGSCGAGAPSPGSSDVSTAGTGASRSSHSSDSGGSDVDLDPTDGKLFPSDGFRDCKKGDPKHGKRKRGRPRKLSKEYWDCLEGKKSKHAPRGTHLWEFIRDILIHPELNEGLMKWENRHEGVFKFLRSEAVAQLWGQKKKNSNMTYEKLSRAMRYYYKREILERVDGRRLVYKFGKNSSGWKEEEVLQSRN
The following applies: protein: recombinant; tags: N-terminal GST; dsDNA, one strand shown. The method, boiled down: as §1

A further assay concerns the target CRX (Homo sapiens, UniProt O43186 1-299). The following applies: protein: recombinant; tags: N-terminal GST; dsDNA, one strand shown. The method, boiled down:
as §1

Another assay addresses ETV1 (Homo sapiens, UniProt P50549 1-477). As to conditions: protein: recombinant; tags: N-terminal GST; dsDNA, one strand shown. The method, boiled down: as §1

The results in this text go back to publication PMC7862700, “An all-to-all approach to the identification of sequence-specific readers for epigenetic DNA modifications on cytosine”.

ELF4, sequence (Q99607 whole entry): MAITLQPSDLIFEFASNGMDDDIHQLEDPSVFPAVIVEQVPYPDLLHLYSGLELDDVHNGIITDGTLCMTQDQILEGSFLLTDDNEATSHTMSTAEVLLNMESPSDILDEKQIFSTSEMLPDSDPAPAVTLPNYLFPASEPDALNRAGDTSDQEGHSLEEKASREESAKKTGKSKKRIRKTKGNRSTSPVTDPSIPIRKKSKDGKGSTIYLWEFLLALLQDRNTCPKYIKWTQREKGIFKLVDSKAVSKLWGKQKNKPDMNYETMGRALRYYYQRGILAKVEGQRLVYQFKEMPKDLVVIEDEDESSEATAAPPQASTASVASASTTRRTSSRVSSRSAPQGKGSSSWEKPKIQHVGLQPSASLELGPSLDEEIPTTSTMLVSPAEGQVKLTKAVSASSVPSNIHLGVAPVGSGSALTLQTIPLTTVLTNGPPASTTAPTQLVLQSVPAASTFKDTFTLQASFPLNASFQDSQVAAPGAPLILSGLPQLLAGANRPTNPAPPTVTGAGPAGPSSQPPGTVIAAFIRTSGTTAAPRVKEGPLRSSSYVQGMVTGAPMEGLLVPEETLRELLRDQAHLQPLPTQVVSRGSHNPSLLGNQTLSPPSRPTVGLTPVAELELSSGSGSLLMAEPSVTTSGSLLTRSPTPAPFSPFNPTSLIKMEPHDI
ETV1, sequence (P50549 whole entry): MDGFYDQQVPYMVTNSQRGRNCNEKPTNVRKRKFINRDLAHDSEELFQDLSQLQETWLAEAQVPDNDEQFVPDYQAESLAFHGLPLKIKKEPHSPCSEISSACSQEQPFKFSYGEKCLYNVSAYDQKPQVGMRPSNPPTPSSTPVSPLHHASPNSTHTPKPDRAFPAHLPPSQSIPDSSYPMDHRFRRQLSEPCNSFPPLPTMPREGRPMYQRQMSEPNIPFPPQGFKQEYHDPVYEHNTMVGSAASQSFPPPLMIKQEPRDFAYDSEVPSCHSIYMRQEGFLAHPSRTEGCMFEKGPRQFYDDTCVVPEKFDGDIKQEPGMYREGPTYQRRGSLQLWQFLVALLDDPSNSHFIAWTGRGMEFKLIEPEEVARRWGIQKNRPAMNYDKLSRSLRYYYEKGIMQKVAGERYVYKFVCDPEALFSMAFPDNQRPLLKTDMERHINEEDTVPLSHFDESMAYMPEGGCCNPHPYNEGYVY
ETV5, sequence (P41161 whole entry): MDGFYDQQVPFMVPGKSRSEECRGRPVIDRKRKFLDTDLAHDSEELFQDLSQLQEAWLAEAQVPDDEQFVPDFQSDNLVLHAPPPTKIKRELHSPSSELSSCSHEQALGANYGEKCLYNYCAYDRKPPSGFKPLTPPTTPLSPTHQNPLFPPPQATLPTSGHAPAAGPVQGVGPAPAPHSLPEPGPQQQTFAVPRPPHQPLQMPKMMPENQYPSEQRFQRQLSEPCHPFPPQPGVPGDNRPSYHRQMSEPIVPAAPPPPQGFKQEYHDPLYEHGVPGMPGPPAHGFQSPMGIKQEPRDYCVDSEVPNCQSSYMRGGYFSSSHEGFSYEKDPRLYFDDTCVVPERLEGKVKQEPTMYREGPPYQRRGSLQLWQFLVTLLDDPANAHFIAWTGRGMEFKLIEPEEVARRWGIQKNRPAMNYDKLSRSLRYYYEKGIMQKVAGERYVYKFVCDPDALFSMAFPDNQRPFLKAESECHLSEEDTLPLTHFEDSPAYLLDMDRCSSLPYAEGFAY
HSF1, sequence (Q00613 whole entry): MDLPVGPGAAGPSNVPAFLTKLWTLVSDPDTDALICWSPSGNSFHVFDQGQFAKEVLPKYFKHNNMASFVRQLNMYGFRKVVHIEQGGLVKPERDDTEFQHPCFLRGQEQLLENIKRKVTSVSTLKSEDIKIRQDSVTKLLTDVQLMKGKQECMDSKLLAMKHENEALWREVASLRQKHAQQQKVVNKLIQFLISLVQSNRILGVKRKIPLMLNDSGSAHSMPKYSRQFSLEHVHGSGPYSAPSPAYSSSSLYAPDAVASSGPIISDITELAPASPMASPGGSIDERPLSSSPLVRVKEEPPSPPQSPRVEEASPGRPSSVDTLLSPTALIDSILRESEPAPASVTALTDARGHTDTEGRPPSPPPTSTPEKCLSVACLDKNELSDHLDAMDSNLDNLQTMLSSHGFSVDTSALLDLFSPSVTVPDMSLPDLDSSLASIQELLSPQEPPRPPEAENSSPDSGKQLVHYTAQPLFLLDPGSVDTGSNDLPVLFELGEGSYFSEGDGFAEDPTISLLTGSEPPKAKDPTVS
CRX, sequence (O43186 whole entry): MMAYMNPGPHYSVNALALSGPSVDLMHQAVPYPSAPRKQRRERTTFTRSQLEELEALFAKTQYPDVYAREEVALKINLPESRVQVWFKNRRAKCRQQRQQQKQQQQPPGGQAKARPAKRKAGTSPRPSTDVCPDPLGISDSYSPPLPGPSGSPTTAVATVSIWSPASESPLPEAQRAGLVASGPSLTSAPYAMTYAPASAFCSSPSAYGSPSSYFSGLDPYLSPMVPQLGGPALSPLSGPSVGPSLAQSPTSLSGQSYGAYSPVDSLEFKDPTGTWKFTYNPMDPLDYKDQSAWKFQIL

On to CACTTC, for which the binding signal in the assay with FLI1 was 3.41 fold enrichment (6-mer frequency, TF over GST control); with ELK1, 3.77 fold enrichment (6-mer frequency, TF over GST control); in the assay with GABPA it was 3.25 fold enrichment (6-mer frequency, TF over GST control); with ERG, 4.19 fold enrichment (6-mer frequency, TF over GST control); with ELF1 it was 3.41 fold enrichment (6-mer frequency, TF over GST control); with EHF, 3.63 fold enrichment (6-mer frequency, TF over GST control). The binding signal was 5.56 fold enrichment (6-mer frequency, TF over GST control) with SPI1; 3.54 fold enrichment (6-mer frequency, TF over GST control) with SPIB; 3.97 fold enrichment (6-mer frequency, TF over GST control) with ELK3; 5.06 fold enrichment (6-mer frequency, TF over GST control) with FEV; 3.62 fold enrichment (6-mer frequency, TF over GST control) with ETV5; 1.3 fold enrichment (6-mer frequency, TF over GST control) in the assay with HSF1. Besides, the binding signal with SPIC was 3.53 fold enrichment (6-mer frequency, TF over GST control); in the assay with ELF4, 3.48 fold enrichment (6-mer frequency, TF over GST control); in the assay with ELK4, 3.01 fold enrichment (6-mer frequency, TF over GST control); in the assay with ETV2, 3.4 fold enrichment (6-mer frequency, TF over GST control); with ELF3 it was 3.05 fold enrichment (6-mer frequency, TF over GST control); with CRX, 1.07 fold enrichment (6-mer frequency, TF over GST control). Also, the binding signal with ETV1 was 3.73 fold enrichment (6-mer frequency, TF over GST control).
